# Screen size: about 2,400 compounds; about 220 (9.2%) were called active. The full list was thinned out, with actives kept by preference. Values without a mark were called inactive.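 Rule for the calls: active = signal change above the mean of dofetilide-free buffer controls plus 3 SD, so a positive margin; inactive = the rest.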
# Test: thallium signal changes without hERG – cell-based, CHO-K1 parental line, FluxOR thallium flux, counter-screen for hERG block protection project, confirmation (AID 1839);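 note: compounds applied alone with no dofetilide to cells lacking hERG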
# Conditions: CHO-K1 parental cells, FluxOR thallium flux fluorescence; at 10 µM
row,SMILES,"signal change vs control minus 3*SD hit threshold (margin above threshold, higher = more increase)"
1,Cc1ccc(NC(=O)c2cc(NC(=O)/C=C\C(=O)O)ccc2N2CCCCC2)cc1,-12.7%
2,Cc1nn(C)c(C(=O)NC(=S)Nc2ccc([N+](=O)[O-])cc2)c1Cl,-13.2%
3,COCCCn1c(=S)[nH]c2c(sc3ccccc32)c1=O,-36.9%
4,CCC1(c2ccc(Cl)cc2)NC(=S)N(c2ccccc2)N1 (centres undefined),40.1% (active)
5,Cc1cc(=S)[nH]c2c(C)cccc12,-20%
6,Cc1cc(C)c(S(=O)(=O)NCc2ccccn2)c(C)c1,-22.6%
7,CC(C)C(=O)Nc1ccc(NC(=O)CCc2ccccc2)cn1,-33.7%
8,C/C(O)=C/c1nc2ccccc2[nH]c1=O,-30.7%
9,COc1ccc(NC(=O)CNC(=O)c2cccs2)cc1Cl,-23.5%
10,COc1cc(OC)cc(C(=O)NC(=S)N(Cc2ccccc2)C(C)C)c1,-1.3%
11,COc1ccc(C(=O)CC(=O)C(=O)Nc2ccccc2OC)cc1,-25.2%
12,COc1ccccc1C(=O)Nc1ccnn1C1CCN(C(=O)c2ccoc2C)CC1,-41.5%
13,COC(=O)c1c(NS(=O)(=O)c2ccc3ccccc3c2)sc2c1CCCC2,-22.4%
14,Cc1cc(C(=O)NCCN2C(=O)S/C(=C\c3cccs3)C2=O)ccc1[N+](=O)[O-],-31.4%
15,COc1cc(/C=C/C(=O)N[C@@H](Cc2c[nH]c3ccccc23)C(=O)O)ccc1O,-19.7%
16,Cc1ccc(CC23CN4CCN(CC(C4)C2O)C3)c(C)c1 (centres undefined),-14.8%
17,O=c1c(-c2cccc3ccccc23)[n+]([O-])c2ccccc2n1O,-12.8%
18,Cc1ccccc1NP(=O)(c1ccccc1)c1nc2ccccc2s1 (centres undefined),-31.9%
19,Cc1ccc(NC(=S)NC(=O)c2ccc(Br)o2)c(C)c1,-19.5%
20,COc1ccccc1C(=O)NNC(=O)C(=O)NCc1ccccc1,3.6% (active)
21,S=c1nc(COc2ccccc2)[nH]c2ccccc12,59.3% (active)
22,C=CCn1c(=S)[nH]c2sc3c(c2c1=O)CCCC3,3.6% (active)

row,SMILES,"signal change vs control minus 3*SD hit threshold (margin above threshold, higher = more increase)"
1,C/C(Cl)=C\Cn1c(O)c(N=NC(N)=S)c2cc(Br)ccc21,-15.7%
2,COc1ccc(-n2c(=S)[nH]c3ccccc3c2=S)cc1,-30.8%
3,S=c1nc(C2CCCCC2)[nH]c2ccccc12,-20.4%
4,O=C(NC(=S)Nc1ccccc1)c1csnn1,50.8% (active)
5,CC(C)N(Cc1ccccc1)C(=S)NC(=O)C1(C)CC1(Cl)Cl (centres undefined),-9.7%
6,Cc1cc(S(=O)(=O)Nc2ccc(C(=O)N3CCN(C(=O)c4ccco4)CC3)cc2)ccc1F,-12.4%
7,CNC(=O)c1ccc(NC(=O)CN2c3cccc4cccc(c34)S2(=O)=O)cc1,-22%
8,NC(=O)c1cccc(N=Cc2cc(Cl)cc(Cl)c2O)c1,-22.3%
9,Cc1cc(C(=O)NNC(=O)c2cccs2)nn1C(C)(C)C,-25.3%
10,O=C1OCCC1Sc1nc2ccccc2c(=O)n1Cc1ccc(F)cc1 (centres undefined),-13.7%
11,CCOC(=O)c1sc2nc(C)nc(SCC(=O)N(C)C3CCS(=O)(=O)C3)c2c1C (centres undefined),-20.4%
12,CSC(=S)N/N=C/c1ccc(Br)cc1,-17.6%
13,CC(C)OC(=O)c1c(NS(=O)(=O)c2ccccc2)sc2c1CCCC2,-18.4%
14,O=C(c1ccccc1)c1nccn1-c1ccc(Cl)nn1,-27.6%
15,CCn1c(SCC(=O)NC(=O)NCc2ccco2)nc2sc(C)c(C)c2c1=O,-17.8%
16,Cc1cc(C)c(NC(=O)C2CC3CCC2C3)c(C)c1 (centres undefined),-16.2%
17,CC(C)=CCCC1=CCC2C(=O)NNC(=O)C2C1 (centres undefined),-33.3%
18,Cc1cc(=O)[nH]c(SCC(=O)NC2CCCCC2)n1,-27%
19,Cc1ccc(C(=O)Nc2nc3ccccc3c(=O)s2)cc1,-16.6%
20,CC(C)(C)C1(O)CC(C(F)(F)F)=NN1C(=O)Cc1ccc([N+](=O)[O-])cc1 (centres undefined),-27%
21,CCc1ccc(NC(=S)Nc2cccc(OC)c2)cc1,-32.4%
22,CC(NC(=S)NC1CCCCC1)c1ccccc1 (centres undefined),-19.6%

row,SMILES,"signal change vs control minus 3*SD hit threshold (margin above threshold, higher = more increase)"
1,S=c1[nH]c(-c2ccc(Cl)cc2)cs1,61.6% (active)
2,CCc1ccc(NC(=O)C(=O)NNC(=O)c2cccs2)cc1,18.1% (active)
3,O=c1c2ccc(Cl)cc2nc(-c2cccc(C(F)(F)F)c2)n1O,66.5% (active)
4,Cc1ccc(NC(=O)c2c([N+](=O)[O-])c(C(C)(C)C)nn2C)cc1,-22.3%
5,CCN(CC)CCCN1C(=O)c2oc3ccccc3c(=O)c2C1c1cccs1 (centres undefined),-15.9%
6,O=C(Nc1cccnc1)c1cc(-c2cccs2)on1,-26.5%
7,Cc1ccc(NC(=O)CN2C(=O)S/C(=C\c3ccc(-c4cccc(C(=O)O)c4C)o3)C2=O)cc1,-30.6%
8,CC(=O)Oc1c(-c2ccc(Br)o2)oc2ccccc2c1=O,63.5% (active)
9,O=c1c(-c2ccccc2)nc(-c2ccccc2)cn1O,27.1% (active)
10,CCOC(=O)c1sc(NC(=S)NC(=O)c2ccccc2)nc1C,-3.4%
11,O=C(Cc1ccccc1)Nn1c(-c2ccccc2)nc2ccccc2c1=O,-21.4%
12,COc1ccccc1C(=O)NNC(=O)C(=O)NC(C)(C)C,-7.1%
13,Cc1[nH]c(-c2ccccn2)nc(=S)c1Cl,18.1% (active)
14,CC(=O)c1ccc2c(c1)OCCOCCOCCO2,-35.7%
15,COc1cccc(C(=O)NNC(=O)C(=O)Nc2ccc(C)cc2)c1,28.8% (active)
16,O=C(Cc1cccs1)Nn1c(Cc2cccs2)nc2ccccc2c1=O,-15.1%
17,S=c1[nH]c2cc(-c3ccccc3)ccc2o1,38.6% (active)
18,CCOC(=O)N/N=C/C=C/c1ccccc1[N+](=O)[O-],-14.5%
19,O=C(Nc1ccc(Cl)cc1)Nn1cnnc1,-19.6%
20,COc1ccc(-c2nc(=S)c3ccc4ccccc4c3[nH]2)cc1,32.2% (active)
